This is an account of results in PubChem BioAssay (NCI).

Common to all, as to experiment: NCI-60 one-dose screen, 48 h (100 = growth as untreated, 0 = no growth, -100 = all killed)
The subject of one test is K-562 leukemia. The conditions noted are these: 10 µM unless noted.
Another test has as its system MALME-3M melanoma. The conditions noted are these: 10 µM unless noted.
In another test the test system is MDA-MB-231 breast. As to conditions: 10 µM unless noted.
In the next test the test system is RXF 393 renal. The conditions noted are these: 10 µM unless noted.
The test system of the next test is SF-268 CNS. The conditions noted are these: 10 µM unless noted.
For a further test, the system named is SF-539 CNS. As to conditions: 10 µM unless noted.
The test system of another test is UACC-257 melanoma. As to conditions: 10 µM unless noted.
The subject of another test is M14 melanoma. As to conditions: 10 µM unless noted.
A further test concerns HCT-15 colon. As to conditions: 10 µM unless noted.
The next test concerns HT29 colon. As to conditions: 10 µM unless noted.
The test system of another test is SNB-75 CNS. The conditions noted are these: 10 µM unless noted.
For another test, the system named is SNB-19 CNS. The conditions noted are these: 10 µM unless noted.
In a further test the test system is U251 CNS. The conditions noted are these: 10 µM unless noted.
The test system of another test is PC-3 prostate. As to conditions: 10 µM unless noted.
The subject of another test is SK-MEL-5 melanoma. The conditions noted are these: 10 µM unless noted.
The next test has as its system UACC-62 melanoma. As to conditions: 10 µM unless noted.
The next test relates to LOX IMVI melanoma. As to conditions: 10 µM unless noted.
The test system of a further test is SK-MEL-28 melanoma. As to conditions: 10 µM.
The subject of the next test is SK-MEL-2 melanoma. The conditions noted are these: 10 µM unless noted.
Another test concerns SF-295 CNS. The conditions noted are these: 10 µM unless noted.

SMILES strings stand for the structures. The panel holds about 83,000 compounds, 20% with a hit somewhere; the sample as a whole holds those more often.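 Testing used 96-well plates and a 48-hour single-concentration exposure. Example: -40 means 40% of the starting cells died.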 A number with no mark means an inactive call. The source made the active and inactive calls. How the source made its calls: active means growth percent below 10; inactive means the rest.

Consider `O=C(NC(=S)Nc1cccc(NC(=S)NC(=O)c2ccccc2)c1)c1ccccc1`, for which the growth is 68.7% in the test with K-562 leukemia; 55.3% in the test with MALME-3M melanoma; 56.7% with MDA-MB-231 breast; 85.4% with RXF 393 renal; 56.1% in the test on SF-268 CNS; 70% with SF-539 CNS. The growth with UACC-257 melanoma was 44.7%; in the test with M14 melanoma it was 73.5%; in the test with HCT-15 colon, 73.5%; with HT29 colon it was 74.1%; in the test on SNB-75 CNS, -2.29% (active); in the test on SNB-19 CNS it was 50.9%. Moreover, the growth in the test on U251 CNS was 60.1%; with PC-3 prostate, 61.3%; with SK-MEL-5 melanoma it was 80%; in the test on UACC-62 melanoma it was 67%; in the test on LOX IMVI melanoma it was 71%; in the test on SK-MEL-28 melanoma, 55.3%. In the test on SK-MEL-2 melanoma, the growth is 66.1%.

In the case of `Cc1ccc(CN2CCC(C(=O)Nc3ccc(-c4cc5ccccc5[nH]4)cc3)CC2)o1`, the growth with K-562 leukemia was 3.08% (active); in the test with MALME-3M melanoma, 77.9%; in the test on MDA-MB-231 breast it was 60.7%; with RXF 393 renal, 54.6%; in the test on SF-268 CNS it was 66.6%; in the test with SF-295 CNS, 17.2%. Moreover, the growth is 84.3% with SF-539 CNS; 85.4% in the test with UACC-257 melanoma; 44.2% with HCT-15 colon; 57.1% in the test with HT29 colon; 80% in the test on SNB-19 CNS; 39.8% with U251 CNS. For the same compound, the growth with PC-3 prostate was 2.12% (active); in the test with SK-MEL-5 melanoma, 50.4%; in the test with UACC-62 melanoma it was 72.1%; in the test on LOX IMVI melanoma it was 42.2%; in the test on SK-MEL-28 melanoma it was 85.1%; in the test on SK-MEL-2 melanoma it was 88.4%.

Regarding `NC(=O)CSc1nc(-c2ccc(F)cc2)cc(-c2ccco2)n1`, the growth with K-562 leukemia is 103%; in the test on MALME-3M melanoma it was 110%; in the test with MDA-MB-231 breast, 98.3%; in the test on RXF 393 renal it was 118%; with SF-268 CNS it was 104%; with SF-295 CNS, 102%. Moreover, the growth with SF-539 CNS is 110%; in the test with UACC-257 melanoma, 109%; in the test with HCT-15 colon, 107%; in the test with SNB-75 CNS, 99.2%; in the test with SNB-19 CNS it was 106%; with U251 CNS it was 99.2%. The growth was 89.1% with PC-3 prostate; 103% in the test on SK-MEL-5 melanoma; 95.4% in the test with UACC-62 melanoma; 96.4% in the test with LOX IMVI melanoma; 115% with SK-MEL-28 melanoma; 101% with SK-MEL-2 melanoma.

Turning to `CCCC(c1nnnn1C1CCCCC1)N1CCN(C(=O)c2ccco2)CC1` (stereo not given), the growth in the test with K-562 leukemia is 9.87% (active); in the test with MALME-3M melanoma it was 53.2%; in the test on MDA-MB-231 breast it was 63.9%; in the test on RXF 393 renal, 65.1%; with SF-268 CNS, 60.8%; in the test on SF-539 CNS, 65.7%. Also, the growth in the test with UACC-257 melanoma is 82.5%; in the test on M14 melanoma, 30.5%; with HCT-15 colon, 45.5%; in the test on HT29 colon, 27.2%; with SNB-75 CNS, 76.7%; in the test on SNB-19 CNS it was 84.5%. Further, the growth with U251 CNS was 50.2%; in the test on PC-3 prostate it was 54.2%; in the test with SK-MEL-5 melanoma, 47.1%; in the test with UACC-62 melanoma, 55.7%; in the test on SK-MEL-28 melanoma, 65.6%; with SK-MEL-2 melanoma, 65.1%.

`Nc1nc(Nc2cccc(F)c2)nc2ccccc12`: the growth with K-562 leukemia was 6.62% (active); in the test on MALME-3M melanoma it was 57.2%; in the test on MDA-MB-231 breast it was 43.7%; in the test on RXF 393 renal, 42%; in the test with SF-268 CNS, 77.3%; in the test with SF-539 CNS, 54.3%. For the same compound, the growth in the test on UACC-257 melanoma is 12%; in the test with M14 melanoma it was 22.9%; in the test with HCT-15 colon it was 33.4%; in the test on HT29 colon, 6.89% (active); in the test with SNB-19 CNS, 57.5%; in the test on U251 CNS, 38%. The growth is 44.3% with PC-3 prostate; 16% in the test on SK-MEL-5 melanoma; 41.3% in the test on UACC-62 melanoma; 17.2% in the test on LOX IMVI melanoma; 44.4% in the test on SK-MEL-28 melanoma; 50.6% in the test with SK-MEL-2 melanoma.

For the compound `Clc1ccc(-c2nnc(COc3ccc(C4=NNC(c5ccco5)C4)cc3)o2)cc1` (stereo not given), the growth is 80.7% in the test with K-562 leukemia; 109% in the test with MALME-3M melanoma; 82.7% with MDA-MB-231 breast; 91.7% in the test with RXF 393 renal; 93.9% in the test with SF-268 CNS; 95.6% in the test on SF-539 CNS. Further, the growth in the test on UACC-257 melanoma is 96.1%; with M14 melanoma it was 88%; with HCT-15 colon, 58.8%; in the test with HT29 colon, 101%; in the test on SNB-75 CNS, 84.9%; with SNB-19 CNS it was 92.5%. Moreover, the growth in the test with PC-3 prostate was 80.8%; in the test on UACC-62 melanoma, 76.3%; with LOX IMVI melanoma, 84.8%; in the test on SK-MEL-28 melanoma, 101%; in the test on SK-MEL-2 melanoma it was 106%.

On to `Cc1cc(Nc2ccc(OCc3ccccc3)cc2)nc2cc(O)ccc12`, for which the growth is 5.02% (active) with K-562 leukemia; 43.6% with MALME-3M melanoma; 37.7% in the test on MDA-MB-231 breast; 93.7% in the test with RXF 393 renal; 79.8% with SF-268 CNS; 97.5% in the test on SF-539 CNS. Moreover, the growth was 43.7% in the test on UACC-257 melanoma; 40.4% in the test on M14 melanoma; 16.9% in the test with HCT-15 colon; 2.05% (active) in the test with HT29 colon; 81.6% in the test on SNB-75 CNS; 70.5% with SNB-19 CNS. Besides, the growth is 10.2% in the test on U251 CNS; 53.5% in the test with PC-3 prostate; 9.21% (active) in the test with SK-MEL-5 melanoma; 71.7% in the test with UACC-62 melanoma; 13.3% in the test with LOX IMVI melanoma; 59.2% in the test with SK-MEL-28 melanoma. Also, the growth in the test with SK-MEL-2 melanoma is 70.4%.

As for `CCN(CCO)CCNc1ccc(C)c2sc3cc(Cl)ccc3c(=O)c12`, the growth with K-562 leukemia was -43.6% (active); in the test on MALME-3M melanoma, -27.8% (active); in the test on MDA-MB-231 breast, -42.8% (active); in the test with RXF 393 renal, 5.22% (active); in the test with SF-268 CNS, 44.6%; in the test on SF-295 CNS, 12.5%. The growth in the test on SF-539 CNS was 73.1%; in the test with UACC-257 melanoma it was -49.8% (active); in the test on HCT-15 colon, -44.9% (active); in the test with HT29 colon, -77.3% (active); with SNB-75 CNS, 62.5%; in the test on SNB-19 CNS it was 44.5%. For the same compound, the growth is -32.1% (active) with U251 CNS; 21.8% with PC-3 prostate; -94.3% (active) with SK-MEL-5 melanoma; -94.8% (active) in the test on LOX IMVI melanoma; -61.7% (active) in the test on SK-MEL-28 melanoma; 94.4% in the test on SK-MEL-2 melanoma.
